Compound activity as filed in PubChem BioAssay.
IL1B secr inh – inflammasome signaling inhibition, IL-1 beta readout; THP-1 LPS/ATP IL-1B secretion, AlphaLISA, 16 h; hits give low values; activity change, % at 57.5 µM; hit rate 4.7% among 360,000; in the data active = activity change below about -50%; inconclusive = mostly about -30% to -49%
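THP-1 cells pretreated 1 hr with compounds (up to 57.5 uM final), then stimulated with LPS (250 ng/mL final) plus ATP (1.25 mM final); secreted IL-1B measured by AlphaLISA after 16 hr, decreased signal indicating inhibition.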
TDP1 cell CPT – DT40-hTDP1 cell growth loss with CPT | chicken DT40 Tdp1-/-;hTDP1 cells + 20 nM CPT, ATP luminescence, 48 h | Potency, µM (series often up to 46.2 µM), inactives show at the highest dose activity change, negative = growth inhibition, actives largely listed as inhibitors | hit rate 12% among 420,000; also: potency is read from the fitted curve at half-maximal effect; nearly all actives have a fitted effect of over 55% in size
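Chicken DT40 Tdp1-/- cells complemented with human TDP1, 400 cells/well, exposed to compounds plus 20 nM camptothecin for at least 48 h at 37 C; viability read as ATP content by CellTiter-Glo luminescence.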
HT1080 IDH1KD tx – kills HT-1080 cells with IDH1 knockdown | HT-1080 IDH1 knockdown viability, ATP luminescence, 48 h | Potency, µM (highest dose often 46.1 µM), without a hit: at the top dose activity, negative = toxicity, usual class: cytotoxic | hit rate 2% among 360,000;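 also: potency is read from the fitted curve at half-maximal effect; 0% = DMSO wells and -100% = cell-free medium wells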
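Viability of IDH1-knockdown HT-1080 fibrosarcoma cells was assessed by CellTiter-Glo after 48 h at 37 °C with titrated compound; concentration-effect curves were classified by fit quality and response size.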
TDP1 cell noCPT – qHTS for Inhibitors of human tyrosyl-DNA phosphodiesterase 1 (TDP1): qHTS in cells in absence of CPT; DT40 Tdp1-/- hTDP1 cells, no CPT, ATP luminescence, 48 h; Potency, µM (highest dose often 46.2 µM), without a hit: at the highest dose activity change, negative = growth inhibition, hits mostly inhibitors; hit rate 15% among 420,000; AID 686978, 2013; also: potency is read from the fitted curve at half-maximal effect; nearly all actives have a fitted effect of over 55% in size
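Luminescent ATP content (CellTiter-Glo) served as the growth readout. Knockout chicken DT40 cells expressing human TDP1 were exposed to compounds without camptothecin for a minimum 48 hr at 37 °C.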
HT1080-NT tox – kills 2HG-producing HT-1080-NT fibrosarcoma cells | AID 686970 | hit rate 1.6% among 360,000 | Potency, µM (series often up to 46.1 µM), inactives show at the top dose activity, negative = less viability, most hits filed as cytotoxic | HT-1080-NT fibrosarcoma viability, CellTiter-Glo ATP luminescence, 48 h;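 also: NT is the 2HG producing partner of a matched IDH1 knockdown line; potency is read from the fitted curve at half-maximal effect; 0% = DMSO-treated cells and -100% = media-only wells without cells; nearly all actives have a fitted effect of over 55% in size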
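HT-1080-NT fibrosarcoma cells (2HG-overproducing), 750 cells/well in RPMI with 5% FBS, dosed after 2 h and incubated 48 h at 37C. CellTiter-Glo luminescence normalized to DMSO and no-cell wells; concentration-response curves fitted and classed.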
* = called active by the depositor; ? = inconclusive; / = not tested or not shown. In the library only some 19% were active in any assay of this set; here they are far more common. Unless noted, calls follow the shape of the dose curve; as a rule, active = well fitted curve in the direction sought with a large enough effect; inconclusive = small, poorly fitted or top-dose-only effect, or another doubt; inactive = no such curve, though single readings can be large; an effect the other way counts as inactive or inconclusive. Unless noted, % is scaled to controls: 0 for no effect and ±100 for the full control effect.

SMILES | IL1B secr inh | TDP1 cell CPT | HT1080 IDH1KD tx | TDP1 cell noCPT | HT1080-NT tox
CC(=O)NCCNc1nc(NCc2cccs2)nc2ccsc12 | 111.1 | -2.9% | 11.4% | ? | -1.8%
CC(NCCN(C)C)C1CCC2C3CCc4cc(O)ccc4C3CCC12C (stereo not drawn) | -102.4* | ? | ? | 1.64µM* | ?
CC(Oc1ccc2c3c(c(=O)oc2c1)CCC3)C(=O)NCCCn1ccnc1 (stereo not drawn) | 4.4 | -23.9% | 0.2% | 11.4% | 7.2%
O=P(OC1CCCCC1)(OC1CCCCC1)C(Nc1ccccc1)c1cccnc1 (stereo not drawn) | -72.0* | ? | -21.2% | 14.6µM* | -19.2%
O=C(Cc1ccc(NC(=O)C2CCCN(C(=O)CCc3ccccc3)C2)cc1)Nc1cccc(C(=O)N2CCCCC2)c1 (stereo not drawn) | 10.7 | ? | -2.9% | ? | 1.7%
Cc1ccc(NC(=O)c2c(C)oc3ccc(O)c(CN4CCN(Cc5ccccc5)CC4)c23)cc1 | / | 20.6µM* | / | -85.7% | /
COc1ccccc1CNC(=O)CC(c1ccc(F)cc1)N1Cc2ccccc2C1=O (stereo not drawn) | / | ? | / | 23.1µM* | /
CCCCOc1ccc(NC(=S)Nc2cc(C)nc(SCCCC)n2)cc1 | 11.1 | 5.8µM* | 23.4% | 2.91µM* | 18.3%
CSc1ncccc1C(=O)OCc1cccc([N+](=O)[O-])c1 | -1.3 | 1.1% | 9.3% | -0.5% | 7.7%
CN(CC(=O)NCc1ccco1)CC(=O)Nc1cc(S(C)(=O)=O)ccc1Cl | 2.8 | 0.0% | 8.8% | -1.9% | 7.9%
COc1cc2c(=O)n(Cc3ccccc3Cl)c(=O)n(CC(=O)Nc3ccc(C)c(C)c3)c2cc1OC | / | 1.84µM* | / | 7.31µM* | /
O=c1cnn(Cc2ccc(Cl)c(Cl)c2)c2ccccc12 | -25.2 | 20.6µM* | -25.8% | 14.6µM* | -22.9%
Cc1ccnc(NC(=O)C(C)n2cc([N+](=O)[O-])cn2)c1 (stereo not drawn) | -11.2 | 32.5% | 6.4% | 24.5% | -2.2%
COc1cccc(C(=O)Nc2nc(-c3nnn(-c4cc(C)ccc4C)c3C)ns2)c1 | / | ? | / | -21.9% | /
O=C(/C(=C/O)N=Nc1ccccc1Cl)c1ccccc1 | -99.0* | ? | 14.6µM* | ? | 13µM*
CC(C)(C)NC(=O)[C@]1(C)CCC[C@@]2(C)C3CC[C@@]4(C)C[C@]3(CCC21)CC4=O (stereo partly drawn) | 27.4 | ? | 0.8% | -24.5% | 3.7%
O=C(Nc1ccc(NC(=O)C23CC4CC(CC(C4)C2)C3)cc1)c1cc(F)c(F)cc1Cl | 2.8 | ? | 21.0% | 13µM* | 10.6%
CN(CC(=O)Nc1ccccc1Cl)C(=O)COC(=O)c1nc(Cl)c(Cl)c(Cl)c1Cl | -67.4* | ? | -14.3% | ? | 25.2%
CCN(C(=O)CSc1ccc2ccccc2n1)C1CCCCC1 | -68.8* | ? | 19.0% | ? | 18.7%
COc1ccc(NS(=O)(=O)c2cc(Br)cc3c2N(C(=O)C2CC2)CC3)cc1OC | / | 2.31µM* | / | 2.06µM* | /
CC(=O)n1cc([C@@H]2C=C(C(=O)N3CCN(Cc4ccc5c(c4)OCO5)CC3)O[C@H](OCCCCO)C2)c2ccccc21 | -51.9* | ? | -10.7% | ? | -10.8%
O=C(NC1CCCC1)C(C1CC1)n1c(-c2ccccn2)nc2ccccc21 (stereo not drawn) | -4.9 | 9.2µM* | -7.6% | 7.31µM* | -2.2%
Cc1ccc(NC2=NC3(CCCC3)N=C(N)N2)c(C)c1 | -2.9 | 2.91µM* | 16.4µM* | 3.66µM* | 18.4µM*
CCN1CCN(c2ccc(S(=O)(=O)N3CCCCC3)cc2NC(=O)/C=C/c2ccc(F)cc2)CC1 | ? | ? | -4.0% | ? | -3.7%
CCN1CCN(C(=O)c2cc(NC(=O)COC)cc3nc(-c4ccncc4)n(C)c23)CC1 | / | -2.3% | / | 16.9% | /
SMILES | IL1B secr inh | TDP1 cell CPT | HT1080 IDH1KD tx | TDP1 cell noCPT | HT1080-NT tox
Cc1ccc(CNC(=O)[C@H](C)NC(=O)C2CCN(C(=O)[C@@H]3CCCN3C(=O)OC(C)(C)C)CC2)cc1 | 10.0 | -21.8% | 4.5% | -29.6% | 2.1%
Cc1ccc(N(CC(=O)NC2CCCC2)C(=O)CNC(=O)c2cccs2)c(C)c1 | 11.7 | -23.2% | 17.0% | -18.2% | 17.2%
Cc1cc(C)c(S(=O)(=O)N2CCN(C(=O)CCn3nc(C)c(C)c3C)CC2)c(C)c1 | -83.6* | -61.8% | -8.7% | 14.6µM* | -13.8%
COc1cccc2cc(-c3nc(-c4cccs4)cs3)c(=O)oc12 | 58.3 | ? | -17.2% | ? | -26.4%
CCCCc1nn2c(=O)cc(COC(=O)c3cccs3)nc2s1 | / | -26.5% | / | -11.7% | /
O=C(CSc1ccc(F)cc1)Nc1ccc2c(c1)C(=O)NC2=O | 4.1 | 10.4% | 9.9% | -0.6% | -4.3%
O=C(O)c1ccc(Nc2nc(-c3cc4ccccc4oc3=O)cs2)cc1O | 0.0 | ? | -9.9% | ? | -9.8%
CCCc1nc2nc(C)c(NS(=O)(=O)c3ccc([N+](=O)[O-])cc3)c(=O)n2[nH]1 | 5.6 | 4.6% | 2.3% | -7.7% | 4.3%
CCCCNC(=O)C1(C)CCCCCN1Cc1cccc2c(OC)cc(C(=O)OCC)cc12 (stereo not drawn) | -17.0 | ? | ? | 13µM* | ?
Cc1cc(/C=C(\C#N)C(=O)Nc2ccccc2)c(C)n1-c1ccc(C(=O)O)cc1 | ? | -23.6% | -1.9% | -10.8% | 0.8%
O=c1ccc(-c2ccccc2)nn1Cc1ccccc1 | ? | ? | 11.7% | ? | -0.8%
Cc1nc(SCC(=O)Nc2ccc3[nH]c(=O)[nH]c3c2)nc(C)c1C | -3.3 | -17.0% | -3.9% | -9.9% | -1.1%
Cc1ccc(C(=O)c2c(N)c(C(=O)Nc3cccc(C(F)(F)F)c3)c3ccccn23)cc1 | / | -25.4% | / | ? | /
Cc1cc(C)cc(NC(=O)Nc2ccc3c(c2)N(C)C(=O)CS3)c1 | -50.2* | ? | -15.4% | ? | -18.8%
CC(C)OCCCN1CC(=O)N2C(c3ccccc3)c3[nH]c4ccccc4c3C[C@H]2C1=O (stereo partly drawn) | -62.4* | ? | -3.0% | ? | -27.6%
CCN(CC)CCN(C(=O)c1ccc(S(=O)(=O)N(C)C2CCCCC2)cc1)c1nc2c(C)cccc2s1 | -13.3 | 23.1µM* | -9.9% | 20.6µM* | 0.0%
CCCCNC(=O)C1(C)CCCCN1C(=O)c1ccc(OC)c(C(F)(F)F)c1 (stereo not drawn) | 31.4 | ? | 9.6% | ? | 21.1%
Cc1ccc(S(=O)(=O)CCC(=O)N(Cc2nnc(-c3ccc(Cl)cc3)o2)C2CC2)cc1 | -17.5 | ? | -1.3% | ? | -3.5%
Fc1ccc(F)c(Nc2c3c(nc4ccc(Cl)cc24)CCC3)c1 | / | 16.4µM* | / | ? | /
